Laboratory results reported in PubChem BioAssay (NCI).
Compounds without any hit were thinned out: in the full panel of roughly 83,000, 20% have a hit.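 Step 1: grow cells in 96-well plates. Step 2: add test compound at a single concentration. Step 3: incubate 48 h. Step 4: record percent growth.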 Activity calls are given as the source filed them. Rule for the calls: active = growth percent below 10; inactive = the rest.

tested on: A498 renal; assay: NCI-60 one-dose screen, 48 h (100 = growth as untreated, 0 = no growth, -100 = all killed); conditions: 10 µM unless noted

SMILES	growth
COc1ccc(/C=C/c2nc(Nc3ccc(S(=O)(=O)Nc4nc(C)cc(C)n4)cc3)c3ccccc3n2)cc1	7.8% (active)
Cc1ccc(C(=O)/C(=C/c2ccc([N+](=O)[O-])cc2)SCc2ccc(Cl)cc2)cc1	81% (inactive)
O=C1c2c(c3c4cccc(F)c4[nH]c3c3ccc4ccccc4c23)C(=O)N1O	27.2% (inactive)
COc1ccc(C(=O)C2C(C#N)C(C#N)C3C=Cc4ccccc4N32)cc1 (configuration not stated)	-9.53% (active)
CCOC(=O)CC1CSC(N/N=C/c2ccc(-n3cccn3)cc2)=N1 (configuration not stated)	97.8% (inactive)
CC(C)N1C(=O)/C(=C2\SC(=S)N(C(C)C)C2=O)SC1=S	84.2% (inactive)
CC(C)(C)[Si](C)(C)OC1[C@@H](O[Si](C)(C)C(C)(C)C)[C@@H](CNC(=O)NC(=O)CCl)O[C@H]1n1cnc2c(NC(=O)Nc3ccccc3)ncnc21 (some centres not stated)	43.5% (inactive)
COc1ccc(-c2nc3sccn3c2/C=C/C(=O)c2ccc3c(c2)OCO3)cc1	113% (inactive)
O=C1c2ccccc2C(=O)c2c([N+](=O)[O-])ccc(Cl)c21	105% (inactive)
COc1ccc(/C=C/c2nc(Nc3cccc(NC(C)=O)c3)c3ccccc3n2)cc1	9.66% (active)
Cc1ccc(-n2nc3c(c(C#N)c2=O)CC(c2ccccc2[N+](=O)[O-])C([N+](=O)[O-])=C3O)cc1 (configuration not stated)	95.9% (inactive)
COc1cc(OC)cc(C(=O)C[n+]2cccc3cc[nH]c32)c1	92.1% (inactive)

tested on: CCRF-CEM leukemia; assay: as above; conditions: 10 µM unless noted

SMILES	growth
COc1ccc(/C=C/c2nc(Nc3ccc(S(=O)(=O)Nc4cc(C)on4)cc3)c3ccccc3n2)cc1	49% (inactive)
NS(=O)(=O)c1ccc(CCN2C(=O)c3cc(Cl)c(Cl)cc3C2=O)cc1	98% (inactive)
C/C=C(\C)C(=O)NC1=CC[C@@]2(C)C(=CCC3C2CC[C@@]2(C)C3CC[C@@H]2C(C)N(C)C)C1=O (some centres not stated)	15.3% (inactive)
O=c1c2c(c(=O)n1O)c1c3ccc[nH]c3nc1c1nc3[nH]cccc3c12	28.5% (inactive)
Cc1ccc(C(=O)/C(=C\c2ccc([N+](=O)[O-])cc2)S(=O)Cc2ccc(F)cc2)cc1 (configuration not stated)	3.64% (active)
O=C(Nc1ncc(Cc2cc(Cl)ccc2Cl)s1)c1cccs1	49.6% (inactive)
O=C(C[n+]1cccc2ccccc21)c1ccc(O)c(O)c1	-13.8% (active)
OCc1cnccc1NCCCCOc1ccc(Oc2ccccc2)cc1	53.9% (inactive)
Oc1cccc(CCc2ccc(Oc3cc(CCc4cccc(O)c4)cc(O)c3O)cc2)c1	24.1% (inactive)
CC/C(=C\c1ccc(OC)cc1)C(=O)c1ccc(OC)cc1	45.6% (inactive)
CN1C(N2CCN(S(=O)(=O)c3ccccc3)CC2)=NS(=O)(=O)c2ccccc21	118% (inactive)
O=C1Nc2ccc(F)cc2/C1=C\c1c(-c2ccccc2)nc2ccccn12	57.7% (inactive)
O=C(Cn1c(C(=O)c2ccccc2)nc2ccccc21)c1ccc(F)cc1	57.1% (inactive)
COc1ccc(C(=O)c2nc3ccccc3n2CC(=O)c2ccc(Cl)cc2)cc1	13.8% (inactive)
CC(=O)[C@@H]1CC[C@]2(C(N)=O)CC[C@]3(C)[C@H](CC[C@@H]4[C@@]5(C)CCCNC(C)(C)[C@@H]5CC[C@]43C)[C@@H]12	88.3% (inactive)
Oc1c(Cl)cc(Cl)c(Cl)c1CNCCNCc1c(O)c(Cl)cc(Cl)c1Cl	4.31% (active)
O=C1Nc2cc(Cl)ccc2/C1=C\c1c(-c2ccc(F)cc2)nc2ccccn12	7.67% (active)
O=C(NO)c1ccc(-n2nc(-c3ccccc3)c3ccccc32)cc1	12.9% (inactive)
O=C(CNCCN1CCOCC1)N1c2cccc3cccc(c23)N(C(=O)CNCCN2CCOCC2)C1c1cn(-c2ccccc2)nc1-c1cccc([N+](=O)[O-])c1	17.5% (inactive)
O=C1c2cccc3c(-c4ccc5c(c4)ncn5C4CCCCC4)ccc(c23)C(=O)N1CCO	79% (inactive)
CC(=O)Oc1ccc(/C=N/NC(N)=S)nc1	39.3% (inactive)
NC(=S)N1N=C(c2ccccc2)CC1c1cn(-c2ccccc2)nc1-c1ccc(OCc2ccccc2)cc1 (configuration not stated)	103% (inactive)
Cc1ccc(-c2nc3ccccn3c2/C=C2/C(=O)Nc3cc(Cl)ccc32)cc1	56.2% (inactive)
Clc1ccc(-c2ccc(CNCC3CCNCC3)o2)c(-c2ccccc2)c1	-62.7% (active)
CC(=O)[C@H]1CCC/C=C/[C@@H]2C[C@H](O)C[C@H]2[C@H](O)/C=C/C(=O)O1	9.09% (active)
